This note sets out measurements from PubChem BioAssay.

Assay [1] can be described thus: P. berghei load reduction in hepatocytes – cell-based, HepG2, luciferase luminescence, HepG2 viability, primary screen (AID 624349; in the data active = parasite load remaining mostly below about 12%, no sharp cut-off; inactive = mostly above about 10%;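 also: 100% = mean of DMSO negative control wells on the same plate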). Conditions: P. berghei liver stage in HepG2, luciferase luminescence, concentration not given here; parasite load remaining: stronger effect = lower value; viability: measured here: HepG2 viability without parasites.
The nature of assay [2]: signal quenchers or enhancers, Cy5 substrate/SSB – biochemical, NIH Clinical Collection, E. coli SSB, artefact control for HCV NS3 helicase inhibitor project (AID 743268). Conditions: Cy5-oligo bound E. coli SSB, fluorescence interference.
The subject of assay [3] is Hepatitis C virus NS3 helicase. Nature of the assay: blockers of NS3h binding to DNA – biochemical, fluorescence polarization, NIH Clinical Collection, primary screen (AID 743270). Conditions: NS3 helicase binding to Cy5-dT15 DNA, stronger effect = higher value, concentration not given here. On the technique in general: Polarisation of emitted light reports the rotation of a fluorescent probe.

Assay [4] has as its target Single-stranded DNA-binding protein (Escherichia coli (strain K12)) (UniProt P0AGE0). Nature of the assay: SSB-ssDNA binding inhibitors – biochemical, fluorescence polarization, NIH Clinical Collection, counter-screen for HCV NS3 helicase inhibitor project (AID 743271; in the data active = inhibition above about 28%). The conditions noted are these: E. coli SSB-DNA binding, stronger effect = higher value, concentration not given here.

The nature of assay [5]: compounds distorting NS3 helicase fluorescence signal – biochemical, NIH Clinical Collection, artefact control for HCV NS3 helicase inhibitor project (AID 743272).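 Also: HCV NS3 helicase with a Cy5 labelled single stranded DNA probe.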 The conditions noted are these: fluorescence interference counterscreen, HCV NS3 helicase assay; stronger effect = lower value. (In general: A counterscreen serves to expose hits that act by an unwanted route or on another target.)

Assay [6] can be described thus: Wnt pathway potentiators raising nuclear beta-catenin – imaging, WNT3A-conditioned medium, mouse C2C12, NPC library, primary screen (AID 1117326; in the data active = nuclear beta-catenin stimulation mostly above about 4.2%, no sharp cut-off; inactive = mostly below about 10%). The conditions noted are these: stronger effect = higher value.
Assay [7] is described as follows: stimulators of insulin release from INS-1E, primary screen, cell-based, 5 mM glucose, NPC library (AID 1117329;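 active = compound raises insulin release from rat beta cells at 5 mM glucose, no numeric limit stated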). The conditions noted are these: rat INS-1E insulin secretion, at 10 µM, stronger effect = higher value.
Assay [8] in a line: growth inhibition of GSK3B-pretreated HCT116 cells – cell-based, CellTiter-Glo, 0.2 to 20 µM (AID 1117336;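 active = compounds lowering colon cancer cell viability after pretreatment blocking the GSK3B kinase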). Conditions: HCT116 viability after GSK3B inhibitor, at 20 µM, stronger effect = higher value. (Cellular ATP, detected with luciferase, serves as a proxy for viable cell number.)
The nature of assay [9]: inhibition of endothelial tube formation, primary screen, imaging, VEGF stimulated, CD31 staining, tube area, NPC library (AID 1117340;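 active = compound that reduces growth-factor-driven endothelial tube area in a mixed cell culture, no cutoff stated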). Conditions: VEGF-stimulated ADSC/ECFC co-culture, at 10 µM, stronger effect = higher value.
Assay [10] in a line: GLP1 release stimulators, primary, NCI-H716, NPC library (AID 1117341;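 active = compound raises GLP1 secretion from the human gut endocrine cells, with no numeric limit stated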). The conditions noted are these: NCI-H716 cells, at 10 µM, stronger effect = higher value.
Assay [11] can be described thus: HCT116 colon cancer cell growth inhibition, primary screen, CellTiter-Glo luminescence, NPC library (AID 1117342;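 active = compounds that lower survival of HCT116 colon cancer cells in the luminescence readout, no numeric limit stated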). The conditions noted are these: at 20 µM (top of the series).
A short description of assay [12]: reduced SW480 viability measured with CellTiter-Glo, NPC library, primary (AID 1117343;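 active = compounds that lower viability of the colon cancer cells in the luminescence readout, with no numeric limit stated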). Conditions: CellTiter-Glo luminescence; at 20 µM (top of the series).
The nature of assay [13]: NPC library primary testing for decreased DLD-1 cell viability via CellTiter-Glo (AID 1117346;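 active = compounds that lower survival of DLD-1 colon cancer cells in the luminescence readout, no cutoff given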). Conditions: DLD-1 viability, CellTiter-Glo luminescence; at 20 µM (top of the series).
Assay [14] addresses 6-phosphogluconate dehydrogenase, decarboxylating (Homo sapiens) (UniProt P52209). The assay is described as follows: inhibition of human phosphogluconate dehydrogenase – biochemical, recombinant enzyme, NADPH absorbance, primary screen (AID 1159550;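 active = at least 20% inhibition of 6-phosphogluconate dehydrogenase activity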). The conditions noted are these: recombinant 6PGD, NADPH absorbance 341 nm; at 10 µM; stronger effect = higher value.
Assay [15] addresses NAD(+) hydrolase SARM1 (Homo sapiens) (UniProt Q6SZW1). The assay is described as follows: blocking NAD cleavage by SARM1 SAM-TIR – cell lysate, NAD-Glo luminescence (AID 1508614;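 active = compound whose remaining NAD level is above about 45 nM, limit read from the data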;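 also: higher remaining NAD means stronger inhibition of SARM1 NADase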). The conditions noted are these: SAM-TIR HEK293T lysate NADase, at 1 µM, stronger effect = higher value.
The test system of assay [16] is F380Y. The assay is described as follows: BK channel mutant inhibitors and activators – cell-based, U2OS BacMam, thallium flux, beta subunits, selectivity assay, profiling panel (AID 1259406;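 active = thallium flux through the channel raised or lowered by more than 3 SD from vehicle-only wells, actives on both sides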;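 also: initial slope of Thallos dye fluorescence rise after thallium is added; log ratio against the mean of 0.3% DMSO vehicle wells on the same plate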). The conditions noted are these: U2OS BacMam BK variants, at 30 µM.
A short description of assay [17]: viability loss with induced miR-34 in A549 – imaging, A549 dox-inducible miR-34, nuclei and caspase counts, primary screen (AID 1347080;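 active = compounds whose cell count with miR-34 switched on is under 0.7 times the count with it off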). The conditions noted are these: A549 miR-34 inducible, Hoechst nuclei count, 48 h.
Assay [18] addresses Mitogen-activated protein kinase 7 (Homo sapiens) (UniProt Q13164). The assay is described as follows: Gal4-ERK5 driven luciferase induction – cell-based, HTS, primary screen (AID 1508626;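 active = luciferase signal above three times the same-plate solvent-only control wells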;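 also: luciferase driven by Gal4-ERK5 fusion binding five Gal4 sites before minimal TATA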). The conditions noted are these: HeLa Gal4-ERK5 transactivation, 18 h, at 5 µM, stronger effect = higher value.
Assay [19] can be described thus: MELAS cybrid and Rieske KO viability enhancers – cell-based, MELAS cybrids, Rieske KO mouse fibroblasts, CellTiter-Glo, primary screen (AID 1508586;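 active = mean z-score across replicates of 1.96 or higher in either the MELAS or the Rieske mutant cell line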;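 also: z relative to plate mean and SD of compound and empty wells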). Conditions: low glucose.
The mark [20] stands for this setting: stronger effect = lower value, cell number ratio, induced over uninduced.
Where [21] appears, read: measured here: relative caspase fold change +Dox/-Dox.
Where [22] appears, read: measured here: total cells with miR-34 induction, stronger effect = lower value.
Setting [23] is: measured here: total cells without miR-34 induction.
The mark [24] stands for this setting: MELAS cybrid survival, CellTiter-Glo 48 h, stronger effect = higher value.
Where [25] appears, read: Rieske KO mouse fibroblast survival, CellTiter-Glo 72 h.

Values joined by “and” are separate entries in the source; they are usually repeats but may differ in a detail not shown here. Equal entries are not always repeated. Active and inactive are the calls of the source. Unless noted, no rule for the calls is given here.

Sequence of NAD(+) hydrolase SARM1 (Homo sapiens) (Q6SZW1 whole entry, looked up): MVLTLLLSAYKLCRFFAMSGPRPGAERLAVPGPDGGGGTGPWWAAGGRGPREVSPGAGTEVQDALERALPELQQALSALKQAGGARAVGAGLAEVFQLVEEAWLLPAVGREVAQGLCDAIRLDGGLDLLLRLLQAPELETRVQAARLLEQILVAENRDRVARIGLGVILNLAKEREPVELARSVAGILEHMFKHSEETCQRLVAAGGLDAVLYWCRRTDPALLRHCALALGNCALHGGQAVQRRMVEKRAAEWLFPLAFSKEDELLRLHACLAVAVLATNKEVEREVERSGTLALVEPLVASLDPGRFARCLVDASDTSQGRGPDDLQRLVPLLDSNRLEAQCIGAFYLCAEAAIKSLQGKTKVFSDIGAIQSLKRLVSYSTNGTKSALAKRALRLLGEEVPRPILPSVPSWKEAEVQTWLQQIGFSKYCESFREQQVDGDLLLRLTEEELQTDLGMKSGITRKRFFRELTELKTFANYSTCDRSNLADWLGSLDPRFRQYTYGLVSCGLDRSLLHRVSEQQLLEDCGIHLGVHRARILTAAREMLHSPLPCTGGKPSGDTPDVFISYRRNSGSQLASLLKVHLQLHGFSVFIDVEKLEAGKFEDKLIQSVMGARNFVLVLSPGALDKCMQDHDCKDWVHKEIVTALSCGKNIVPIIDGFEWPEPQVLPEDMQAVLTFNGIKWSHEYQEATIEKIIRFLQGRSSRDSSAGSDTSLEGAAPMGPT
Sequence of 6-phosphogluconate dehydrogenase, decarboxylating (Homo sapiens) (P52209 whole entry, looked up): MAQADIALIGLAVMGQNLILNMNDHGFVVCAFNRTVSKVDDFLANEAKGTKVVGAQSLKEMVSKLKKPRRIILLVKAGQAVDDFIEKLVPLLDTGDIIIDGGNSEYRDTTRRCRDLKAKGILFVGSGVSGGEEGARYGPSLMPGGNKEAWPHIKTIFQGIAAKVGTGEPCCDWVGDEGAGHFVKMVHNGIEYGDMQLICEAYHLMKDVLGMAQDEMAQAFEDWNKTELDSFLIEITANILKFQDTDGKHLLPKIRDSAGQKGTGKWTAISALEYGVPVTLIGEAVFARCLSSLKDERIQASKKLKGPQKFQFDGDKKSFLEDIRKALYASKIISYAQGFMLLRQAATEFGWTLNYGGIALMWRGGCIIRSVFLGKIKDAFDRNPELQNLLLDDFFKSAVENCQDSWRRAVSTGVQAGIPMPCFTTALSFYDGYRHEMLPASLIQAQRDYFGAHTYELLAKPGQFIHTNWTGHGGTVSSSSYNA
Sequence of Mitogen-activated protein kinase 7 (Homo sapiens) (Q13164 whole entry, looked up, the tested form may be a part): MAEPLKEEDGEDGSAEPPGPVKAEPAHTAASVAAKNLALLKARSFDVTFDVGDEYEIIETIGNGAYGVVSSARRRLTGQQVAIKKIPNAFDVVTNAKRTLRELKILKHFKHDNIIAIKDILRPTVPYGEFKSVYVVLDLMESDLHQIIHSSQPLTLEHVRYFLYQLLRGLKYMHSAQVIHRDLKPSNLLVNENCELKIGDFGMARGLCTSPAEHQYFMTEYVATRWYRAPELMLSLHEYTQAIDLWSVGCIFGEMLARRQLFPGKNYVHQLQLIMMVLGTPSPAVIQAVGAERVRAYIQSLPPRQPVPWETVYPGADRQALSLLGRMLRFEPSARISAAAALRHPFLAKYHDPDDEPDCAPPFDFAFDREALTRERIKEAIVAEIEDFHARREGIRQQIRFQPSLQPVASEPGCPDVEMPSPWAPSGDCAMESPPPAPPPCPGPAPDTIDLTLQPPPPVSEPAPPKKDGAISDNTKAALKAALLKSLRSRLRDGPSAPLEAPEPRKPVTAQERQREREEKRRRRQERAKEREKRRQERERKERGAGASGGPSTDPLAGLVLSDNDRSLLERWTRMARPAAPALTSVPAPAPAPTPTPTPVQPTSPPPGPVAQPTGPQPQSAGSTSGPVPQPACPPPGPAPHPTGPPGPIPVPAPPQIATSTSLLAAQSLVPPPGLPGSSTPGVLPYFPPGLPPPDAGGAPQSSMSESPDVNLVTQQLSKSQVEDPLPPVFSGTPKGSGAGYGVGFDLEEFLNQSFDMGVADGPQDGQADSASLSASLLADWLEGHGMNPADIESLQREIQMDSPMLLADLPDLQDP

In the case of `C[C@@H]1O[C@@H](OC[C@H]2O[C@@H](Oc3c(-c4ccc(O)c(O)c4)oc4cc(O)cc(O)c4c3=O)[C@H](O)[C@@H](O)[C@@H]2O)[C@H](O)[C@H](O)[C@H]1O`, the parasite load remaining in assay [1] is 117% (inactive). Also, the viability (as a rule, a read-out of living cells in per cent, often relative to untreated cells) in [1] was found to be 84.5%. The fluorescence ratio was 0.95 (inactive) in assay [2] and 1.02 (inactive) in assay [5]. Besides, the inhibition (commonly the change of the read-out against control, counted positive when it falls) in [3] was 5.94% (inactive); in assay [4] it was 11.4% (inactive); in [14], 4.58% (inactive). The nuclear beta-catenin stimulation in assay [6] (at 10 µM) was 0% (inactive); in assay [6] (stimulation, at 2 µM), 1.9%. Further, the insulin secretion stimulation in [7] was 0.6% (inactive). Moreover, the viability decrease in [8] is 56% (active). For the same compound, the tube area decrease in assay [9] was 4.5% (inactive). In assay [10], the GLP1 secretion stimulation was -1.2% (inactive). Besides, the inhibition of viability in assay [11] was 70.9% (active). The results for the viability decrease (inhibition) in [12] and in assay [13] were 59.4% (active) and 44.7% (inactive), respectively. In addition, in [15], the remaining NAD is 10 nM (inactive). For the same compound, the log fold change Tl+ flux in assay [16] is -0.0319 (inactive).

Turning to `C[C@]12CCC(=O)C=C1CC[C@@H]1[C@@H]2[C@@H](O)C[C@@]2(C)[C@H]1CC[C@]2(O)C(=O)COC(=O)CCC(=O)O`, in [1], the parasite load remaining is 82.9% (inactive). The viability in assay [1] came to 105%. In addition, the fluorescence ratio in assay [2] was 0.99 (inactive); in assay [5], 1 (inactive). For the same compound, the inhibition is -1.36% (inactive) in [3], -0.48% (inactive) in assay [4] and 1.94% (inactive) in assay [14]. Moreover, the nuclear beta-catenin stimulation in assay [6] (at 10 µM) is 0.9% (inactive); in assay [6] (stimulation, at 2 µM), 3%. Moreover, the insulin secretion stimulation in [7] is 1.4% (inactive). The viability decrease in assay [8] is 0.2% (inactive). Besides, the tube area decrease in [9] is 5.6% (inactive). Also, the GLP1 secretion stimulation in [10] is -1.5% (inactive). Moreover, in [11], the inhibition of viability is 6.6% (inactive). Besides, the viability decrease (inhibition) in [12] was -13.6% (inactive); in [13], 13.1% (inactive). For the same compound, the values for the fold change in assay [17] (setting [20]) and in [17] (setting [21]) were 0.985 (inactive) and 1.65, respectively. In addition, the cell count in [17] (setting [22]) was 7160; in assay [17] (setting [23]), 7270. Further, in assay [15], the remaining NAD was 10 nM (inactive). The luciferase signal in [18] was 96 AU (inactive). For the same compound, the log fold change Tl+ flux in assay [16] is 0.0328 (inactive).

In the case of `CC(COc1ccccc1)NC(C)C(O)c1ccc(O)cc1` (configuration not stated), the parasite load remaining in assay [1] was 51.4% (inactive) and 31.5% (inactive) and 101% (inactive). The viability in [1] was 103% and 49.4% and 92.3%. The figures for the fluorescence ratio in [2] and in assay [5] were 1 (inactive) and 0.91 (inactive), respectively. Moreover, the values for the inhibition in [3], in [4] and in [14] were -4.09% (inactive), 1.81% (inactive) and 0.0758% (inactive), respectively. Also, the nuclear beta-catenin stimulation was 2.4% (inactive) in assay [6] (at 10 µM) and -1% in assay [6] (stimulation, at 2 µM). The insulin secretion stimulation in assay [7] was 3% (inactive). Besides, the viability decrease in [8] is -3.4% (inactive). Also, the tube area decrease in assay [9] is 15.3% (inactive). Moreover, the GLP1 secretion stimulation in assay [10] is 2.4% (inactive). Also, the inhibition of viability in [11] was 18.7% (inactive). Further, the viability decrease (inhibition) was 42.3% (inactive) in [12] and -4.6% (inactive) in assay [13]. Moreover, the fold change in assay [17] (setting [20]) was 0.93 (inactive) and 0.88 (inactive); in assay [17] (setting [21]) it was 1.41 and 1.05. For the same compound, the cell count in [17] (setting [22]) was 10000 and 8140; in [17] (setting [23]), 10800 and 9240. Further, the values for the z-score in [19] (setting [24]) and in assay [19] (setting [25]) were 0.843 (inactive) and 0.798, respectively. Also, the remaining NAD in assay [15] was 10 nM (inactive). In addition, in [18], the luciferase signal is 72 AU (inactive). In addition, the log fold change Tl+ flux in assay [16] is -0.000146 (inactive).

On to `OCCN1C[C@H](O)[C@@H](O)[C@H](O)[C@H]1CO`, for which the parasite load remaining in assay [1] was 103% (inactive). In addition, the viability in assay [1] stood at 80%. The fluorescence ratio was 1.05 (inactive) in assay [2] and 0.93 (inactive) in [5]. Moreover, the inhibition is -1.98% (inactive) in [3], -4.72% (inactive) in assay [4] and 6.33% (inactive) in [14]. The nuclear beta-catenin stimulation in assay [6] (at 10 µM) is -2.3% (inactive); in assay [6] (stimulation, at 2 µM) it was -1%. The insulin secretion stimulation in assay [7] was 5.4% (inactive). For the same compound, in assay [8], the viability decrease is -1.6% (inactive). Further, in assay [9], the tube area decrease is 0.1% (inactive). For the same compound, the GLP1 secretion stimulation in assay [10] is -1.4% (inactive). Also, the inhibition of viability in [11] was 0.6% (inactive). The viability decrease (inhibition) in assay [12] is -1.7% (inactive); in assay [13], 0.1% (inactive). Also, the z-score is 0.074 (inactive) in [19] (setting [24]) and 0.78 in assay [19] (setting [25]). Also, the remaining NAD in assay [15] was 10 nM (inactive). Moreover, in [18], the luciferase signal was 80 AU (inactive). For the same compound, in assay [16], the log fold change Tl+ flux was -0.0502 (inactive).
